Source: PubChem BioAssay (NCI)
About 79,000 compounds went through this panel and 15% of them were active in at least one assay; those are over-represented in the sample as a whole. Activity calls are given as the source filed them. Rule as the data show it: active = growth inhibition above about 70%; inactive = the rest.

How the values were obtained:
[1] = NCI Yeast Anticancer Drug Screen. Data for the rad52 strain (AID 147);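 also: 0% = growth of vehicle-treated control cultures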; conditions: S. cerevisiae rad52 mutant growth inhibition, active compounds read high
How it was run: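 Vehicle-treated cultures served as the reference for growth inhibition of compound-exposed yeast bearing a DNA repair mutation.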

[2] = NCI Yeast Anticancer Drug Screen. Data for the wt1 strain (AID 149);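 also: 0% = growth of vehicle-treated wt1 cultures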; conditions: S. cerevisiae wt1 strain (SPY 50644) growth inhibition, active compounds read high
How it was run: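 Using yeast strain wt1, compound-induced growth inhibition was determined against vehicle-treated cultures.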

[3] = NCI Yeast Anticancer Drug Screen. Data for the mgt1 strain (AID 153); conditions: S. cerevisiae mgt1 mutant growth inhibition, active compounds read high
How it was run: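 mgt1 strain exposed; growth vs vehicle control recorded as inhibition.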

[4] = NCI Yeast Anticancer Drug Screen. Data for the rad50 strain (AID 155);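 also: 0% = growth of vehicle-only cultures of the same strain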; conditions: S. cerevisiae rad50 strain growth inhibition, active compounds read high
How it was run: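 Relative growth inhibition (compound vs vehicle) was measured in yeast with a defined repair-gene alteration.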

[5] = NCI Yeast Anticancer Drug Screen. Data for the mec2-1 strain (AID 157); conditions: S. cerevisiae mec2-1 strain, active compounds read high
How it was run: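 Vehicle-treated cultures served as reference for growth inhibition of compound-exposed mec2-1 yeast.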

[6] = NCI Yeast Anticancer Drug Screen. Data for the rad14 strain (AID 159);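 also: 0% = growth of vehicle-treated control cultures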; conditions: S. cerevisiae rad14 strain growth inhibition, active compounds read high
How it was run: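 Screen for anticancer potential: a yeast strain altered in DNA damage repair is grown with compound, and reduced growth is quantified against vehicle controls.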

[7] = NCI Yeast Anticancer Drug Screen. Data for the sgs1 mgt1 strain (AID 161);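 also: 0% = growth of cultures given vehicle only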; conditions: S. cerevisiae sgs1 mgt1 strain, active compounds read high
How it was run: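 Genetically altered yeast, compound exposure, growth inhibition relative to vehicle.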

[8] = NCI Yeast Anticancer Drug Screen. Data for the CLN2oe strain (AID 163);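 also: 0% = growth of vehicle-only control cultures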; conditions: S. cerevisiae CLN2oe strain, active compounds read high
How it was run: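 Inhibition relative to vehicle-treated yeast is reported. Cells: strain with genetic alteration in cell-cycle control, grown with compound.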

[9] = NCI Yeast Anticancer Drug Screen. Data for the cln2 rad14 strain (AID 165);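 also: 0% = growth equal to vehicle treated cultures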; conditions: S. cerevisiae cln2 rad14 strain, active compounds read high
How it was run: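 Each compound was tested on cln2 rad14 yeast. Inhibition of growth was calculated against vehicle-exposed controls.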

[10] = NCI Yeast Anticancer Drug Screen. Data for the bub3 strain (AID 167); conditions: S. cerevisiae bub3 mutant strain, active compounds read high
How it was run: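 Screening used yeast with an engineered genetic alteration affecting cell cycle control. Compound-exposed cultures were compared with vehicle cultures, and reduced growth was taken as inhibition.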

[11] = NCI Yeast Anticancer Drug Screen. Data for the wt2 strain (AID 169);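 also: 0% = growth of vehicle-treated yeast cultures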; conditions: S. cerevisiae wt2 strain growth inhibition, active compounds read high
How it was run: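 Inhibition of yeast growth was determined after compound treatment, normalised to controls receiving only vehicle.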

[12] = NCI Yeast Anticancer Drug Screen. Data for the mlh1 strain (AID 171);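 also: 0% = growth of vehicle-treated control cultures of the same strain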; conditions: S. cerevisiae mlh1 strain growth inhibition, active compounds read high
How it was run: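 Vehicle-normalised growth inhibition of a repair- or checkpoint-altered yeast strain following compound treatment.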

[13] = NCI Yeast Anticancer Drug Screen. Data for the sgs1 strain (AID 173);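 also: 0% = growth of vehicle-only control cultures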; conditions: S. cerevisiae sgs1 mutant, active compounds read high
How it was run: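 Screen format: yeast with repair or checkpoint alterations, compound exposure, growth read relative to vehicle.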

[14] = NCI Yeast Anticancer Drug Screen. Data for the mlh1 rad18 strain (AID 175); conditions: S. cerevisiae mlh1 rad18 strain growth inhibition, active compounds read high
How it was run: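 Vehicle-treated cultures served as the reference for growth inhibition in a yeast strain carrying DNA damage repair alterations exposed to each compound.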

[15] = NCI Yeast Anticancer Drug Screen. Data for the rad18 strain (AID 177); conditions: S. cerevisiae rad18 mutant growth inhibition, active compounds read high
How it was run: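 Test articles were incubated with altered yeast defective in DNA damage repair. Results are given as inhibition of growth versus vehicle.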

[16] = at 5.0 µM (retest, dose inferred, filed as 0.5)
[17] = at 50.0 µM (retest, dose inferred, filed as 5.0)

Measured: growth inhibition

CCC(/C=C/c1ccccc1)=N\Nc1ccc(Cl)cc1
inactive: [1]; at 1.2 µM -1% | [1]; at 3.7 µM 2% | [1]; at 11.0 µM -1% | [2]; at 1.2 µM 0% | [2]; at 3.7 µM -2% | [2]; at 11.0 µM -6% | [2]; at 33.0 µM 48% | [3]; at 1.2 µM -4% | [3]; at 3.7 µM 4% | [3]; at 11.0 µM 7% | [3]; at 33.0 µM 5% | [3]; at 100.0 µM 50% | [4]; at 1.2 µM 3% | [4]; at 3.7 µM 9% | [4]; [16] 2% | [4]; at 11.0 µM 12% | [5]; at 1.2 µM 0% | [5]; at 3.7 µM 5% | [5]; [16] -3% | [5]; at 11.0 µM 9% | [5]; at 33.0 µM 6% | [5]; at 100.0 µM 52% | [6]; at 1.2 µM 0% | [6]; at 3.7 µM 0% | [6]; at 11.0 µM 3% | [6]; at 33.0 µM 0% | [7]; [16] 2% | [8]; at 1.2 µM -1% | [8]; at 3.7 µM 1% | [8]; at 11.0 µM 8% | [8]; at 33.0 µM 8% | [8]; at 100.0 µM 48% | [9]; [16] 5% | [9]; [17] 38% | [10]; at 1.2 µM -2% | [10]; at 3.7 µM 2% | [10]; [16] 3% | [10]; at 11.0 µM 5% | [10]; at 33.0 µM 32% | [10]; at 100.0 µM 51% | [11]; at 1.2 µM -4% | [11]; at 3.7 µM -9% | [11]; at 11.0 µM -4% | [12]; at 1.2 µM -2% | [12]; at 3.7 µM 4% | [12]; at 11.0 µM 4% | [12]; at 33.0 µM 2% | [12]; at 100.0 µM 52% | [13]; at 1.2 µM -3% | [13]; at 3.7 µM -4% | [13]; at 11.0 µM -1% | [14]; [16] 7% | [15]; at 1.2 µM -3% | [15]; at 3.7 µM 1% | [15]; at 11.0 µM 3%
active: [1]; at 33.0 µM 86% | [1]; at 100.0 µM 93% | [2]; at 100.0 µM 93% | [4]; at 33.0 µM 77% | [4]; [17] 83% | [4]; at 50.0 µM 97.6% | [4]; at 100.0 µM 93% | [5]; [17] 80% | [5]; at 50.0 µM 85.5% | [6]; at 100.0 µM 76% | [7]; [17] 81% | [7]; at 50.0 µM 86.5% | [9]; at 50.0 µM 89.5% | [10]; [17] 86% | [10]; at 50.0 µM 97.8% | [11]; at 33.0 µM 80% | [11]; at 100.0 µM 94% | [13]; at 33.0 µM 77% | [13]; at 100.0 µM 95% | [14]; [17] 91% | [14]; at 50.0 µM 96% | [15]; at 33.0 µM 79% | [15]; at 100.0 µM 95%
